Test results as given in PubChem BioAssay AID624300 (Southern Research Specialized Biocontainment Screening …, 2012).
Screen size: about 2,400 compounds; about 360 (15%) were called active.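 Rule for the calls: active = viability falls under 70% at one or more tested concentrations, taken as toxicity; inactive = viability stays over 70% at every dose.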 Only a sample is shown. Results with a measured potency or affinity are listed apart.

Assay: HeLa cell cytotoxicity, dose response, cytotoxicity control for MgcRacGAP inhibitor project (AID 624300);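 note: 100% = median of untreated control wells on the same plate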
Settings: CellTiter-Glo luminescence, 24 h; series mostly up to 100 µM; viability: at the top concentration

SMILES | viability
COc1ccc(Nc2ccccc2)c(C)c1 | 93% (inactive)
O=[N+]([O-])c1cc([N+](=O)[O-])c2nonc2c1Nc1ccccc1O | 91.2% (inactive)
Cc1cc(C)c(C)c(S(=O)(=O)N2CCN(c3ccc(O)cc3)CC2)c1C | 111% (inactive)
CCOc1cc(/C=N\NC(=O)c2c(C)nc3ccccn23)ccc1O | 97.5% (inactive)
Oc1ccc(-c2cn3c(n2)SCC3)cc1 | 103% (inactive)
CCN(CC)c1ccc(NC(=O)COc2ccc(-n3cnnn3)cc2)cc1 | 99.8% (inactive)
COc1cc(/C=C/CN2CCC(CO)(CC3CCCCO3)CC2)ccc1O (stereo not drawn) | 102% (inactive)
CC(NS(=O)(=O)c1ccc(Cl)cc1)C(=O)OCC(=O)Nc1ccc(N(C)C)cc1 (stereo not drawn) | 98.3% (inactive)
CCN(CC)CCCNCC(=O)Nc1ccc2c(c1)CCC2 | 100% (inactive)
COC(=O)c1c(NC(=O)CCNCc2ccco2)sc2c1CCC2 | 84.9% (inactive)
O=c1c2ccccc2n2c(=S)[nH]nc2n1-c1ccccc1 | 92% (inactive)
CN(C)C=NC1=NN(c2cccc(C(F)(F)F)c2)CC1 | 89.1% (inactive)
Cc1ccc(N2C(N)=C(C#N)C3(C(=O)N(C)c4ccccc43)C3=C2CC(C)(C)CC3=O)cc1Cl (stereo not drawn) | 100% (inactive)
C=C1CC(C(=O)N/N=C/c2ccc(O)cc2)C1 | 107% (inactive)
COc1cccc(-c2cc(C(=O)N3CCN(c4ccc(F)cc4)CC3)no2)c1 | 102% (inactive)
CC(=O)Nc1ccc2sn(-c3ccccc3)c(=O)c2c1 | 97.9% (inactive)
COc1ccc(N2C(=O)/C(=C/N(C)C)NC2=S)cc1 | 98% (inactive)
O=c1c2ccc(F)cc2sn1-c1ccccc1 | 82.4% (inactive)
NS(=O)(=O)c1ccc(CCNCC(=O)N2CCC(Cc3ccccc3)CC2)cc1 | 92.9% (inactive)
CSC1=NN(c2ccccc2)CN(c2ccccc2)N1C | 86.8% (inactive)
O=C(CNc1ccc(Oc2ccccc2)cc1)N1CCOCC1 | 94.5% (inactive)
COCC(C)NCc1ccccc1C (stereo not drawn) | 101% (inactive)
CN(C)c1ccc(C=Cc2cnccn2)cc1 | 91.6% (inactive)
CCOc1ccccc1N1CCN(C/C=C/c2ccc(N(C)C)cc2)CC1 | 83.7% (inactive)

SMILES | viability
C[n+]1ccc(/C=C/c2ccccc2O)c2ccccc21 | 97.5% (inactive)
CCOCCCn1c(=O)c2ccccc2n2c(=S)[nH]nc12 | 96.2% (inactive)
COc1cc(/C=C(/NC(=O)c2ccccc2)C(=O)Nc2ccc(O)cc2)c([N+](=O)[O-])cc1OC | 110% (inactive)
COc1ccc(CN2CCN(Cc3ccc(C(F)(F)F)cc3)CC2)cc1 | 90.6% (inactive)
O=C(NCc1ccccc1)/C(=C\c1ccc(O)cc1)NC(=O)c1ccco1 | 107% (inactive)
CC(C)C1=Nc2cccc3cccc(c23)N1 | 88.5% (inactive)
COc1ccc(OC(=O)COc2cccc(C)c2)cc1 | 101% (inactive)
ON=C1c2ccccc2-c2ccc(O)cc21 | 97.5% (inactive)
CN(C)c1ccc2cc(S(=O)(=O)O)cc(O)c2c1 | 95.7% (inactive)
O=C(O)c1ccc2c(c1)C(=O)/C(=C\c1ccco1)C2=O | 100% (inactive)
Clc1nc(NCc2cccnc2)nc(N2CCOCC2)n1 | 101% (inactive)
COc1cc(N)ccc1NC(=O)c1cccs1 | 104% (inactive)
COc1ccc(NC2CCCN(C(=O)c3ccc(C)nc3)C2)cc1 (stereo not drawn) | 105% (inactive)
COc1cc(/C=C/C(=O)OCC(=O)NCCC2=CCCCC2)ccc1O | 95.2% (inactive)
COc1ccc(OC)c(CN2CCSCC2)c1 | 96.5% (inactive)
CCOc1cc(N2CCOCC2)c(OCC)cc1NC(=O)c1ccc(C)s1 | 112% (inactive)
CN(C)c1cc2c3ccccc3n(C)c2cc1N | 101% (inactive)
CCOC(=O)SC1=N/C(=C\c2ccc(N(C)C)cc2)C(=O)S1 | 92.7% (inactive)
Cc1ccc(/C=[N+](\[O-])c2ccc(N(C)C)cc2)c2nsnc12 | 102% (inactive)
COc1ccc(NC2=NCCC2)cc1 | 101% (inactive)
COc1cc(/C=C/C(=O)OCC(=O)N2CCC(Cc3ccccc3)CC2)ccc1O | 86.3% (inactive)
Cc1ccc2oc(=O)c(/C=C(\O)c3ccccc3)nc2c1 | 92.1% (inactive)
C/C(=N\NC(=O)CSCc1ccccc1Cl)c1cc(O)ccc1O | 96.4% (inactive)
COc1ccc(C(=O)Nc2ccc(N3CCCCCC3)cc2)cc1S(=O)(=O)N1CCOCC1 | 96.8% (inactive)

SMILES | viability
CCOc1ccc(Nc2n[nH]c(=S)s2)cc1 | 98.4% (inactive)
COc1cc(/C=N\NC(=O)CNC(=O)C(c2ccccc2)c2ccccc2)ccc1O | 101% (inactive)
CSc1ncnc2c1ncn2CCCNc1ccc(C)c(C)c1 | 93.2% (inactive)
CCOC(=O)c1sc(/N=C/c2c(O)ccc3ccccc23)cc1C | 96.4% (inactive)
Nc1ccc(Nc2nc(-c3cc4ccccc4oc3=O)cs2)cc1 | 109% (inactive)
Nc1ccc2c(c1Br)Cc1ccccc1-2 | 93.5% (inactive)
COc1cc(CN2CCN(Cc3ccc(C(F)(F)F)cc3)CC2)cc(OC)c1OC | 82% (inactive)
Nc1c(Cl)cc(NC(=O)c2ccccc2C(=O)O)cc1Br | 103% (inactive)
COc1ccc2c(c1OC)C(=O)OC2CC(=O)c1ccc(O)c(O)c1 (stereo not drawn) | 102% (inactive)
O=C(/C=C/c1ccc(O)c(O)c1)NC(=O)c1ccccc1O | 106% (inactive)
COc1ccc(/C=N/NC(=O)c2ccc(CSc3nc(C)cc(C)n3)cc2)cc1O | 82.1% (inactive)
O=C(COc1cccc2cccnc12)N/N=C/c1ccc(O)cc1 | 88.5% (inactive)
COc1ccc(NC(=O)c2cccc(-c3ccc(O)cc3)c2)cn1 | 83.5% (inactive)
O=C(Nc1ccccc1)c1cccc(-c2nnc(-c3ccccc3)o2)c1 | 106% (inactive)
O=C(CN1CCCCCC1)NCC1CCCO1 (stereo not drawn) | 106% (inactive)
C#CCOCCOCCOCCNc1nc(N2CCN(C(=O)C([C@@H](C)O)n3cc([C@@H](N)CCCCN)nn3)CC2)nc(N2CCN(C(=O)[C@H](CO)n3cc([C@@H](N)C(C)C)nn3)CC2)n1 (stereo partly drawn) | 107% (inactive)
OCCN(C=NC1=NN(c2cccc(C(F)(F)F)c2)CC1)CCO | 88.6% (inactive)
O=C(N/N=C/c1ccc(O)c(O)c1)c1ccc(-n2cnnn2)cc1 | 105% (inactive)
Cc1cc(-c2n[nH]c(=S)n2/N=C/c2sccc2C)n[nH]1 | 97.8% (inactive)
COc1ccc(NCCC#N)cc1 | 108% (inactive)
COc1ccc(NC2CCCN(C(=O)c3cccc(N(C)C)c3)C2)cc1 (stereo not drawn) | 93.3% (inactive)
CCOc1cc(N2CCOCC2)c(OCC)cc1NCC(=O)N1CCN(Cc2ccccc2)CC1 | 98.9% (inactive)
Cc1[nH]n(-c2ccccc2)c(=O)c1/C=N/N(C)c1ccccc1 | 94.8% (inactive)
Nc1ccc(N2CCN(c3cccc(Cl)c3)CC2)cc1 | 109% (inactive)

SMILES | viability
Brc1cccc(OCCN2CCOCC2)c1 | 100% (inactive)
CCS(=O)(=O)NC(C)C(c1cccs1)N1CCN(c2ccc(OC)cc2)CC1 (stereo not drawn) | 97.6% (inactive)
O=C1CCCCCN1Sc1ccccc1 | 93% (inactive)
C=C1c2cccc(O)c2C(O)=C2C(=O)[C@]3(O)C(O)=C(C(N)=O)C(=O)[C@@H](N(C)C)[C@@H]3[C@@H](O)[C@H]12 | 92.5% (inactive)
CCOc1cc(-c2cc(-c3ccc(N)cc3)nc(N)c2C#N)ccc1O | 80.9% (inactive)
CCOc1cc(-c2cc(-c3ccccc3)nc(N)c2C#N)ccc1O | 104% (inactive)
CCOc1cc(/C=N/NC(=O)c2ccccc2-n2cccc2)ccc1O | 114% (inactive)
Nc1ccc2nc(-c3cccnc3)[nH]c2c1 | 92.3% (inactive)
Nc1ccc2nc(-c3ccc(Cl)cc3)[nH]c2c1 | 83.3% (inactive)
COc1cc(CNC2CCCCC2OC)cc(OC)c1 (stereo not drawn) | 100% (inactive)
COc1ccc2c3c(cccc13)N(C)N=C2C | 85.7% (inactive)
Cc1cccc(N2CCC(N=CN(C)C)=N2)c1 | 84.3% (inactive)
CCOC(=O)N/N=C/c1ccc(N(CC)CC)cc1O | 107% (inactive)
O=C(CCC(=O)Nc1ccc(F)cc1)N/N=C/c1ccc(O)cc1 | 99.1% (inactive)
Cc1cc(N2CCCC2)ccc1NC(=O)CN1C(=O)NC2(CCCCC2)C1=O | 98.7% (inactive)
COc1ccc(CN(C)CCc2ccccn2)cc1OC | 99% (inactive)
COc1cc(CN(C)CCc2ccccn2)cc(OC)c1OC | 101% (inactive)
COc1cc(/C(C)=N/N2CCN(Cc3ccc(C)cc3)CC2)ccc1O | 89.5% (inactive)
O=C(CN1CCN(S(=O)(=O)c2ccccc2F)CC1)N1CCc2ccccc2C1 | 95.5% (inactive)
O=C(O)CCCn1c(=S)[nH]c2c(sc3ccc([N+](=O)[O-])cc32)c1=O | 90.5% (inactive)
O=c1c2sc3ccccc3c2[nH]c(=S)n1CCN1CCOCC1 | 96.8% (inactive)
COc1cc(/C=N/NC(=O)c2cnccn2)ccc1O | 98.5% (inactive)
CC1CN(CCCCN2C(=O)c3ccccc3C2=O)CC(C)O1 (stereo not drawn) | 102% (inactive)
CCCCN(CC)CCNC(=O)CCC(=O)Nc1ccc2nc(N3CCN(C)CC3)cc(C)c2c1 | 107% (inactive)

SMILES | viability
CCCCN(CCCC)CCNC(=O)CSCc1ccc(C)cc1 | 93% (inactive)
CC1(C)Nc2cccc3cccc(c23)N1 | 104% (inactive)
COc1ccc(Br)cc1CN1CCC(N2CCCC2)CC1 | 112% (inactive)
CCOc1ccc(NCc2cccn2-c2nnc(N3CCC(C(=O)NCCCN4CCCCC4)CC3)s2)cc1 | 93.5% (inactive)
CC(/C=C/c1ccc(O)cc1)=N/O | 107% (inactive)
COc1ccc(NC2CCCN(C(=O)CSc3ccccc3)C2)cc1OC (stereo not drawn) | 97.7% (inactive)
Cc1ccc(/C=C2/C(=O)c3ccc(C(=O)O)cc3C2=O)o1 | 95.9% (inactive)
Cc1ccc(/C=C2/C(=O)ON=C2c2ccccc2)o1 | 83.9% (inactive)
CC1(C)OC(=O)C(=Cc2ccc(-c3ccc(S(N)(=O)=O)cc3)o2)C(=O)O1 | 99.5% (inactive)
O=S(=O)(O)c1cc(O)c2cc(Nc3ccccc3)ccc2c1 | 101% (inactive)
Nc1ccccc1Nc1cccc(C(F)(F)F)c1 | 96.2% (inactive)
CCOC(=O)c1[nH]c2ccc(C)cc2c1N | 80.9% (inactive)
COc1cc(/C=C/C(=O)OCc2cn3cc(Cl)ccc3n2)ccc1O | 113% (inactive)
CC(=O)Nc1ccc(Nc2ccccc2)cc1 | 98.2% (inactive)
Cc1oc(-c2ccccc2)cc1C(=O)Nc1ccc(N(C)C)cc1 | 101% (inactive)
O=C(O)c1ccccc1C(=O)Nc1ccc(Nc2ccccc2)cc1 | 80.3% (inactive)
O=C(Nc1ccc(Nc2ccccc2)cc1)C1CC1 | 98.6% (inactive)
CCN1CCN(c2ccc(N=Cc3ccc(O)cc3O)cc2)CC1 | 99% (inactive)
Cc1ccc(C)c(OCCCCN2CCCCC2)c1 | 92% (inactive)
CCOc1cc(/C=C/c2cccc[n+]2C)ccc1O | 103% (inactive)
c1csc(CNc2ccc3c(c2)OCCO3)c1 | 96.3% (inactive)
Cc1ccc(S(=O)(=O)Oc2ccc(/C=C3\C(=N)N4N=C(S(C)(=O)=O)SC4=NC3=O)cc2)cc1 | 106% (inactive)
